# TDP1 cell noCPT = qHTS for Inhibitors of human tyrosyl-DNA phosphodiesterase 1 (TDP1): qHTS in cells in absence of CPT | DT40 Tdp1-/- hTDP1 cells, no CPT, ATP luminescence, 48 h | Potency, µM (highest dose often 46.2 µM), inactives show top-dose activity change, negative = growth inhibition, usual class: inhibitors | 420,000 compounds, 15% hits; further: nearly all actives have a fitted effect of over 55% in size
#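 No-CPT arm: Tdp1-/-;hTDP1 DT40 cells (400/well) plus compounds, incubated ≥48 hr at 37 °C. Readout CellTiter-Glo luminescence.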
# VDR inhibitor = vitamin D3 receptor (human) inhibition; P11473; VDR-SRC2-3 peptide fluorescence polarization, 2 h; Potency, µM, without a hit: max response, negative = inhibition, most hits filed as inhibitors; 400,000 compounds, 0.93% hits; AID 504847
#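 VDR–SRC2-3 interaction, FP format. Cmpds 23 nl via pintool, brief spin, 2 h ambient incubation.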
# PLK1 PBD inh = blocks phosphopeptide binding to human PLK1 polo-box domain. Plk1 PBD binding of FITC phosphopeptide, fluorescence polarization. Potency, µM, for inactives: max response, negative = inhibition, actives largely listed as inhibitors. AID 720504. 360,000 compounds, 2.8% hits; further: series mostly up to about 57 µM; nearly all actives have a fitted effect of over 65% in size
# Target sequence (P53350 whole entry, looked up, the tested form may be a part): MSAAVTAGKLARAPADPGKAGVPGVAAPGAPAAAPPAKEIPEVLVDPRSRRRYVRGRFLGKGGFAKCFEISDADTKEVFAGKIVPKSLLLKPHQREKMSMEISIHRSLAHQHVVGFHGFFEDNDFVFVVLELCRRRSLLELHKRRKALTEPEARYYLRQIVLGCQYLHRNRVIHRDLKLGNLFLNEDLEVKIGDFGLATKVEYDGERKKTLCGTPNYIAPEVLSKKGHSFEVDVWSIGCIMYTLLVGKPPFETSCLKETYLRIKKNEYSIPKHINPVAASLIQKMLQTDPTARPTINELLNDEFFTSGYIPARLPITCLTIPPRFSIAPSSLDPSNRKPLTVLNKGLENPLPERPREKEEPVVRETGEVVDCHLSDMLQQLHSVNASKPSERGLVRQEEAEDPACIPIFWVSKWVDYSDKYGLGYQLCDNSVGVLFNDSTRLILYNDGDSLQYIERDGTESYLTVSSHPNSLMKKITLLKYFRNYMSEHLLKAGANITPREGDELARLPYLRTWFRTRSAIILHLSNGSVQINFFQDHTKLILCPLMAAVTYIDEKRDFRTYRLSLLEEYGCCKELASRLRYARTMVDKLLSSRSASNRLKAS
# TDP1 inh = inhibitors of human tyrosyl-DNA phosphodiesterase TDP1 | Q9NUW8 | recombinant TDP1, AlphaScreen DNA substrate cleavage | Potency, µM (doses to about 130 µM), inactives show at the highest dose activity change, negative = inhibition, most hits filed as inhibitors | 350,000 compounds, 0.28% hits; further: nearly all actives have a fitted effect of over 40% in size
#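 Steps: enzyme plus compound, 15 min RT; add biotin/phosphotyrosine-FITC oligonucleotide (15 nM final), react 5 min; add donor/acceptor beads (10 ug/ml final), 10 min; read AlphaScreen. Tdp1 at 1 nM final.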
# GCN5L2 inh = blocks human GCN5L2 histone acetyltransferase; 390,000 compounds, 0.21% hits; Q92830; Potency, µM (series often up to 58.9 µM), inactives show top-dose activity change, negative = inhibition, usual class: inhibitors; AID 504327; GCN5L2 HAT assay, ThioGlo1 CoA-SH fluorescence
#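 ThioGlo1-coupled HAT assay: 20nM GCN5L2, 70uM acetyl-CoA, 75uM H3(1-25) peptide, pH 7.5. Fluorescence read at 340/540nm at start and after 20 min at room temperature.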
# TDP1 cell CPT = growth inhibition of DT40 Tdp1-/-;hTDP1 cells with camptothecin (screen for TDP1 inhibitors) | chicken DT40 Tdp1-/-;hTDP1 cells + 20 nM CPT, ATP luminescence, 48 h | Potency, µM (series often up to 46.2 µM), for the others: top-dose activity change, negative = growth inhibition, most hits filed as inhibitors | 420,000 compounds, 12% hits | AID 686979; further: nearly all actives have a fitted effect of over 55% in size
#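 Chicken DT40 Tdp1-/- cells complemented with human TDP1, 400 cells/well, exposed to compounds plus 20 nM camptothecin for at least 48 h at 37 C; viability read as ATP content by CellTiter-Glo luminescence.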
# * = called active by the depositor; ? = inconclusive; . = not tested or not shown. This is a sample that favours compounds with a hit; in the whole collection about 18% have one here. The call rests on the fitted dose curve; in most records, active means well fitted curve in the direction sought with a large enough effect; inconclusive means small, poorly fitted or top-dose-only effect, or another doubt; inactive means no such curve, though single readings can be large; an effect the other way counts as inactive or inconclusive. On the % scale 0 is the no-effect control and ±100 the full control effect; potency means the concentration at half of the fitted maximal effect.
SMILES,TDP1 cell noCPT,VDR inhibitor,PLK1 PBD inh,TDP1 inh,GCN5L2 inh,TDP1 cell CPT
CS(=O)(=O)c1ccc(Sc2nc3ccccc3[nH]2)c([N+](=O)[O-])c1,?,10%,-4%,8%,18%,?
COc1ccc(-c2csc(C(O)c3ccc(F)c(OC)c3)n2)cc1 (stereo not given),15µM*,.,-2%,.,.,13µM*
COCCN1CCN(C(=O)C2CCC(=O)N(CCc3cccc(F)c3)C2)CC1 (stereo not given),0%,13%,4%,3%,1%,3%
Cc1cccc(C(=O)N2CCC(c3nc(-c4ccc(S(=O)(=O)N5CCOCC5)cc4)no3)CC2)c1,21µM*,-11%,-13%,4%,-7%,16µM*
O=C(COC(=O)c1cc(S(=O)(=O)N2CCCCC2)ccc1Cl)NC1CCCCC1,-23%,.,-6%,.,.,-5%
O=c1c2cc(NC(=S)N3CCC(N4CCCCC4)CC3)ccc2nc2n1CCCCC2,-4%,-3%,3%,3%,-3%,5%
CC(=O)Nc1cc(=O)c2cccnc2[nH]1,4%,-1%,?,.,.,33%
S=C(NCCCN1CCOCC1)NCCCN1CCOCC1,0%,?,5.3µM*,1%,-6%,-4%
OC(CNCC(c1ccc(Cl)cc1Cl)c1c[nH]c2ccccc12)c1ccccc1 (stereo not given),13µM*,2%,-3%,8%,-10%,?
O=C(c1cccs1)N1CCCc2cc(NS(=O)(=O)c3cc(F)ccc3F)ccc21,?,-10%,.,1%,-16%,?
COc1ccc(-c2csc(NCCc3nc4cc(Cl)c(N5CCCCC5)cc4n3CCOCCO)n2)cc1,9.2µM*,-7%,2%,.,.,23µM*
CCCC[C@@H]1CCCO[C@@](C(=O)NCCN2CCOCC2)(C(F)(F)F)C1,.,5%,.,9%,.,.
COc1ccc2cc3c(N)nn(C(=O)c4ccccc4Cl)c3nc2c1,?,6%,-7%,8%,-21%,1.6µM*
O=C(CN1CCN(C(=O)c2ccc(-c3nc4ccccc4s3)o2)CC1)Nc1ccc(F)cc1,26µM*,-8%,4%,5%,-9%,?
CCCc1nc2ccccc2c(C(=O)OCC(=O)NCc2ccc3c(c2)OCO3)c1CC,?,8%,-7%,3%,-9%,?
CC(C)NC(=O)c1cc(-c2ccc(F)cc2OC(C)C)n[nH]1,?,.,-9%,.,.,-23%
Cc1cccc(N2CCN(C(=O)C3CC(=O)N(C4CCCC4)C3)CC2)c1C (stereo not given),23µM*,4%,-11%,3%,-23%,18µM*
O=C(O)CC1CCC1CC(=O)O (stereo not given),-1%,-1%,-5%,.,.,6%
Fc1ccc(CNc2ncnc3onc(-c4ccc(F)cc4)c23)cc1,23µM*,13%,.,-6%,-4%,18µM*
Oc1ccccc1CNc1ccc(OC(F)(F)F)cc1,?,6%,-7%,3%,-5%,-25%
O=S(=O)(Nc1c(O)ccc2ccccc12)c1ccccc1,16µM*,?,24µM*,.,.,?
CC(=O)Oc1ccccc1/C=C/c1ccc2ccccc2[n+]1C,16µM*,-16%,-15%,0%,-17%,21µM*
CC(=O)OC1CCC2(C)C(CCC3C2CC(=NO)C2(C)C(C(C)OC(C)=O)CCC32)C1 (stereo not given),18µM*,-4%,3%,.,.,15µM*
Cc1nc(-c2cccc(S(=O)(=O)N3CCOCC3)c2)cs1,?,?,9.5µM*,0%,-19%,?
CCN1CCN(CCCN(Cc2cccs2)C(=S)Nc2ccccc2C)CC1,-11%,0%,-16%,-6%,-10%,5%
SMILES,TDP1 cell noCPT,VDR inhibitor,PLK1 PBD inh,TDP1 inh,GCN5L2 inh,TDP1 cell CPT
CC1(C(=O)Nc2ccc3c(c2)OCCO3)CCN1C(=O)c1ccccc1CCc1ccccc1 (stereo not given),?,.,1%,.,.,29µM*
COc1ccc(CNC(=O)N2CCN(c3ccc(F)cc3)CC2)cc1,11%,14%,4%,.,-5%,9%
CCCCCC(=O)Nc1nc(C)c(-c2csc(Nc3cc(Cl)ccc3OC)n2)s1,18µM*,3%,?,8%,-8%,?
O=c1[nH]c(-c2ccccn2)nc2ccccc12,16µM*,22%,3%,6%,-6%,29µM*
COc1ccc2c(c1)c1c(c(=O)n(-c3ccccc3)c(=O)n1CC(=O)Nc1ccc(F)cc1)n2C,-6%,20%,.,-6%,-2%,-2%
COc1ccc(C(=O)NCCc2nnc3ccc(SCC(=O)Nc4ccccc4F)nn23)cc1,-2%,9%,-8%,1%,-5%,-2%
COCCN(C(=O)c1ccc(OC2CCN(S(=O)(=O)N(C)C)CC2)cc1)C(C)C,13µM*,-5%,3%,.,-1%,?
Cn1ncc2c(Nc3ccc(O)cc3)nc(Cl)nc21,-5%,17%,?,-5%,-2%,-3%
COc1cc(/C=N/NC(=S)Nc2cccc(S(=O)(=O)N(C)C)c2)ccc1O,18µM*,-8%,-9%,8%,-2%,?
O=C(Nc1ccc(Cl)c(Cl)c1)Nc1nnc(CSc2ccccc2)s1,5.2µM*,-8%,4%,0%,-3%,2.6µM*
Cc1ccc(CN2C(=O)c3oc4ccc(C)cc4c(=O)c3C2c2ccc(O)cc2)cc1 (stereo not given),?,0%,.,3%,-8%,16µM*
COc1ccc(CNc2oc(/C=C/c3cccc(OC)c3)nc2C#N)cc1,23µM*,9%,.,5%,-14%,23µM*
CCOc1ccc(NC(=O)c2ccc(NC(=O)N3CCSc4ncccc43)cc2)cc1,-29%,3%,.,-6%,-3%,-20%

# Compound activity (PubChem)
